# Where “and” joins values, the source holds several entries; their conditions need not be identical. Equal values may be shown once. Values without a mark were called inactive. Inconclusive results are not listed. Entries that show only a call come without a potency. Calls of active or inactive are those of the source. Unless noted, the call rests on the fitted dose curve.
# How the values were obtained:
# [1] = Nuclear factor erythroid 2-related factor 2/antioxidant responsive element (Nrf2/ARE) small molecule agonists: luciferase reporter gene qHTS assay in human keratinocytes (AID 1919969); further: nearly all actives have a fitted effect of over 35% in size; further: potency means the concentration at half of the fitted maximal effect
# [2] = biological target: Gonadotropin-releasing hormone receptor (Homo sapiens) (UniProt P30968); test: Human gonadotropin-releasing hormone receptor (GnRHR) small molecule agonists, calcium flux assay in GnRHR-HEK293 cells (AID 1920063); further: nearly all actives have a fitted effect of over 35% in size; further: potency means the concentration at half of the fitted maximal effect
# Procedure, shortened: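 Compounds dissolved in DMSO are pin-transferred onto dye-loaded GnRHR-HEK293 cells, which were seeded 18 h before at 37 C/5% CO2. Calcium signal is read as fluorescence intensity at 1 s intervals for 3 min.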
# [3] = biological target: KiSS-1 receptor (Homo sapiens) (UniProt Q969F8); test: Human kisspeptin (KISS1R) small molecule agonists, calcium flux assay in KISS1R-HEK293 cells (AID 1920064; active means well fitted activation curve with a large enough effect in the repeat runs; further: potency means the concentration at half of the fitted maximal effect)
# Procedure, shortened: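 Cell line: HEK293, stable human KISS1R. Dye loading 1 h at 37 C after 18 h culture. Read: kinetic fluorescence, 480/540 nm, 3 min at 1 s intervals.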
# [4] = G protein-coupled receptor (GPCR) small molecule agonists, calcium flux assay: HEK293 wild type cell line counter screen (AID 1920065); further: potency means the concentration at half of the fitted maximal effect
# Procedure, shortened: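 Tox21 10K compounds, 15 concentrations each in triplicate, pin-transferred in DMSO onto dye-loaded cells; kinetic read at 480/540 nm for 3 min, 1 s intervals.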
# [5] = p53 small molecule agonists, cell-based qHTS assay with human liver microsomes (AID 1963577);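 further: p53 response element beta-lactamase reporter cells with liver microsomes plus NADPH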
# Procedure, shortened: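 HLM-supplemented p53RE-bla reporter assay: 16 h compound exposure at 37 C, microsomes and NADPH each 0.5 mg/mL final, read by fluorescence intensity.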
# [6] = p53 small molecule agonists, cell-based qHTS assay with human liver microsomes: qHTS cell viability counter screen (AID 1963579); further: nearly all actives have a fitted effect of over 45% in size
# Procedure, shortened: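 Viability of p53RE-bla cells is measured as CellTiter-Glo luminescence following a 16 h, 37 C incubation with compound, liver microsomes from human donors and NADPH.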
# [7] = p53 small molecule agonists, cell-based qHTS assay with rat liver microsomes: qHTS cell viability counter screen (AID 1963580); further: nearly all actives have a fitted effect of over 45% in size
# Procedure, shortened: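 Rat liver microsome (0.5 mg/mL final) and NADPH (0.5 mg/mL final) co-incubation with compounds for 16 h at 37 C on HCT-116 p53RE-bla cells; cytotoxicity taken from intracellular ATP luminescence.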
# [8] = p53 small molecule agonists, cell-based qHTS assay: qHTS cell viability counter screen (AID 1963581); further: nearly all actives have a fitted effect of over 45% in size
# Procedure, shortened: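 ATP content measured by luminescence in HCT-116 p53RE-bla cells treated 16 h at 37 C, same wells as the reporter screen.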
# [9] = p53 small molecule agonists, cell-based qHTS assay (AID 1963582; active means well fitted activation curve with a large enough effect in the signal ratio in the repeat runs, not every such curve was filed as active; the % refers to the signal ratio; further: potency means the concentration at half of the fitted maximal effect)
# Procedure, shortened: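 16 h compound exposure (37 C) of p53 response element–bla cells, preceded by 5 h recovery at 37 C/5% CO2; read-out via LiveBLAzer B/G FRET substrate, 2 h RT, fluorescence intensity.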
# [10] = biological target: 5-hydroxytryptamine receptor 2A (Homo sapiens) (UniProt P28223); test: 5-hydroxytryptamine receptor 2A (HTR2A) small molecule antagonists, cell-based qHTS assay (AID 1963586); further: nearly all actives have a fitted effect of over 45% in size
# Procedure, shortened: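 CHO cells stably expressing human HTR2A were plated for 18 h at 37 C, then loaded with calcium dye for 1 h. Compounds were preincubated 5 min at room temperature before DOI (4 nM solution) was added. Kinetic fluorescence was read for 3 min.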
# [11] = biological target: 5-hydroxytryptamine receptor 2A (Homo sapiens) (UniProt P28223); test: 5-hydroxytryptamine receptor 2A (HTR2A) small molecule agonists, cell-based qHTS assay (AID 1963587); further: nearly all actives have a fitted effect of over 30% in size; further: potency means the concentration at half of the fitted maximal effect
# Procedure, shortened: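 Kinetic calcium-flux fluorescence (2 min, 1 sec intervals) after compound addition in agonist mode. HTR2A-CHO cells were cultured 18 h, then dye-loaded 1 h at 37 C.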
# [12] = biological target: Muscarinic acetylcholine receptor M1 (Homo sapiens) (UniProt P11229); test: Cholinergic receptor muscarinic 1 (CHRM1) small molecule antagonists, cell-based qHTS assay (AID 1963588); further: nearly all actives have a fitted effect of over 40% in size; further: potency means the concentration at half of the fitted maximal effect
# Procedure, shortened: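 Compounds were tested at 15 concentrations in three independent runs. Dye-loaded CHRM1-CHO cells were exposed 5 min at room temperature before stimulation by acetylcholine added at 50nM. Intracellular calcium was read kinetically on FDSS for 3 min.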
# [13] = biological target: Muscarinic acetylcholine receptor M1 (Homo sapiens) (UniProt P11229); test: Cholinergic receptor muscarinic 1 (CHRM1) small molecule agonists, cell-based qHTS assay (AID 1963589); further: nearly all actives have a fitted effect of over 35% in size; further: potency means the concentration at half of the fitted maximal effect
# Procedure, shortened: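 Homogeneous fluorescence calcium flux, agonist mode. Human M1-expressing CHO cells; compound dosed at 15 concentrations, three independent runs; signal sampled every 1 sec.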
# [14] = biological target: D(2) dopamine receptor (Homo sapiens) (UniProt P14416); test: Dopamine D2 receptor (DRD2) small molecule agonists, cell-based qHTS assay (AID 1963594); further: nearly all actives have a fitted effect of over 35% in size
# Procedure, shortened: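 cAMP accumulation in DRD2-HEK293 cells measured by HTRF after 1 h detection; compounds added 10 min before NKH477 (200nM […]) forskolin-analogue stimulation, 30 min at room temperature, with Ro20-1724 present at 0.1 mM final.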
# [15] = biological target: D(2) dopamine receptor (Homo sapiens) (UniProt P14416); test: Dopamine D2 receptor (DRD2) small molecule antagonists, cell-based qHTS assay (AID 1963595; active means well fitted inhibition curve with a large enough effect in the signal ratio in the repeat runs, with a control signal flat; the % refers to the signal ratio)
# Procedure, shortened: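 Antagonist mode in DRD2-HEK293 cells: after compound addition with 0.1 mM Ro20-1724, cells received quinpirole (12 nM) and NKH477 (200 nM) for 30 min at room temperature; HTRF cAMP read after 1 h detection.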
# [16] = cAMP Responsive Elements (CRE) small molecule agonists, cell-based qHTS assay (AID 1963590)
# Procedure, shortened: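 HEK 293T cells stably bearing CRE-bla were plated at 2,000 cells per well and rested 18 h. Compounds, positive controls or DMSO were added for 3 h at 37 C. LiveBLAzer B/G substrate was then loaded for 2 h at room temperature.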
# [17] = cAMP Responsive Elements (CRE) small molecule antagonists, cell-based qHTS assay (AID 1963591; active means well fitted inhibition curve with a large enough effect in the signal ratio in the repeat runs, not every such curve was filed as active; the % refers to the signal ratio)
# Procedure, shortened: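 First, CRE-bla HEK293T cells settled 18 h at 37 C. Next, compound and 0.25 uM final NKH477 were applied for 3 h. Last, LiveBLAzer B/G substrate was loaded for 2 h at room temperature.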
# [18] = biological target: Beta-2 adrenergic receptor (Homo sapiens) (UniProt P07550); test: Adrenergic beta2 receptor (ADRB2) small molecule antagonists, cell-based qHTS assay (AID 1963592); further: series mostly up to about 92 µM; nearly all actives have a fitted effect of over 50% in size
# Procedure, shortened: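 Assay format: CHO-ADRB2 cells, 18-20hr seeding at 37C/5% CO2, then compound plus 1nM isoproterenol agonist mix for 0.5hr RT. Homogeneous time-resolved fluorescence cAMP detection after 1hr, expressed as 665/615 nm ratio.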
# [19] = p53 small molecule agonists, cell-based qHTS assay with rat liver microsomes (AID 1963578)
# Procedure, shortened: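 Quantitative HTS of the Tox21 10K library: p53RE-bla cells, rat liver microsomes plus NADPH at 0.5 mg/mL final each, 16 h at 37 C, beta-lactamase fluorescence detection.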
# [20] = biological target: Beta-2 adrenergic receptor (Homo sapiens) (UniProt P07550); test: Adrenergic beta2 receptor (ADRB2) small molecule agonists, cell-based qHTS assay (AID 1963593);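 further: CHO cells stably overexpressing human ADRB2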
# Procedure, shortened: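 CHO cells stably over-expressing ADRB2 were plated overnight at 37C, then dosed with compounds plus a stimulation mix containing 100uM IBMX and 25uM Ro-20-1724 for 0.5hr at room temperature. cAMP was measured by HTRF competition, 1hr.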
# Sequence of Gonadotropin-releasing hormone receptor (Homo sapiens) (P30968 whole entry, looked up): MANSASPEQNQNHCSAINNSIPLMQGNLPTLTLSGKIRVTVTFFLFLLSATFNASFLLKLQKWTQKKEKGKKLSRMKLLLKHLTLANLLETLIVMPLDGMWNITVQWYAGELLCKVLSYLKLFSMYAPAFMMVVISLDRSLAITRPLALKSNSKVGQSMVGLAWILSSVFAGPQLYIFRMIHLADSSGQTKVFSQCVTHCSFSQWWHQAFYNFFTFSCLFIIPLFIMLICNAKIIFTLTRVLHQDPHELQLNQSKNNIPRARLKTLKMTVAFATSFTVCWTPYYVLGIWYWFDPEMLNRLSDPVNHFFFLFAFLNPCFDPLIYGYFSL
# Sequence of Muscarinic acetylcholine receptor M1 (Homo sapiens) (P11229 whole entry, looked up): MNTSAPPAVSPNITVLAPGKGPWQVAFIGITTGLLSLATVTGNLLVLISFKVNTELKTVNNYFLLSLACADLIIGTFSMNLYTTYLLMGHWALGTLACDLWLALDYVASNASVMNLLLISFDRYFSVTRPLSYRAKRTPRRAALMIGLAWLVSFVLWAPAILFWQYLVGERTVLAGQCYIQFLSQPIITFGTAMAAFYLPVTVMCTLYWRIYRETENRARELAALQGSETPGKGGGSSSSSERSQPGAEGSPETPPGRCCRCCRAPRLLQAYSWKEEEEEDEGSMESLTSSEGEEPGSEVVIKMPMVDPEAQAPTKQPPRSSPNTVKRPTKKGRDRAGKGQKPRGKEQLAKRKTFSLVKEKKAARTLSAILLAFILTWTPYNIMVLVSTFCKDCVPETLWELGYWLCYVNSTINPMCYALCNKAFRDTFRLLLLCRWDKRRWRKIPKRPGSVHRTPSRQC
# Sequence of Beta-2 adrenergic receptor (Homo sapiens) (P07550 whole entry, looked up): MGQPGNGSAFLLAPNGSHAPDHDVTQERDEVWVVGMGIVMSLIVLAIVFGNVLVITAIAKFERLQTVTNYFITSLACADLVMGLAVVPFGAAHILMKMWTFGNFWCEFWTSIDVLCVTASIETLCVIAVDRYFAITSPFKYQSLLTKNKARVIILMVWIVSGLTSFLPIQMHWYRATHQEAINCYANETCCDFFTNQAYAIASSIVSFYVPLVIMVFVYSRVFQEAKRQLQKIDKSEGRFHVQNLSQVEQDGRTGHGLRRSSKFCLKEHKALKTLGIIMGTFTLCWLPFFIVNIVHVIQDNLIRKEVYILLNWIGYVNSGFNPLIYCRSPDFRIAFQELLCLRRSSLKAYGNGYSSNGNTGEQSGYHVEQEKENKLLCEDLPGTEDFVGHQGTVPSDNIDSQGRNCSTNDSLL
# Sequence of 5-hydroxytryptamine receptor 2A (Homo sapiens) (P28223 whole entry, looked up): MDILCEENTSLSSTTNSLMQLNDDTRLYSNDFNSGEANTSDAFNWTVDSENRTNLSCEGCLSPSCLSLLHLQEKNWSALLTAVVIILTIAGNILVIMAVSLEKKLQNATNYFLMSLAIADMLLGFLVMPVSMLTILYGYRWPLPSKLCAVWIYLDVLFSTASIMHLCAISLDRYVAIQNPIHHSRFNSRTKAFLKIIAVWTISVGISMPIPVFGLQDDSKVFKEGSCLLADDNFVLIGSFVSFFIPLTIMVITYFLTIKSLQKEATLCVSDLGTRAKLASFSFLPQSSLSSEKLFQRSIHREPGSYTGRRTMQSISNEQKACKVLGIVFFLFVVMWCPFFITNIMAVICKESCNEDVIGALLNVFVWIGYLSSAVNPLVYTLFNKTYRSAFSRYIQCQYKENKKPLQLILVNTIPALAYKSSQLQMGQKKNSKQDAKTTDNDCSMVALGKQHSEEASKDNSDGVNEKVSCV
# Sequence of KiSS-1 receptor (Homo sapiens) (Q969F8 whole entry, looked up): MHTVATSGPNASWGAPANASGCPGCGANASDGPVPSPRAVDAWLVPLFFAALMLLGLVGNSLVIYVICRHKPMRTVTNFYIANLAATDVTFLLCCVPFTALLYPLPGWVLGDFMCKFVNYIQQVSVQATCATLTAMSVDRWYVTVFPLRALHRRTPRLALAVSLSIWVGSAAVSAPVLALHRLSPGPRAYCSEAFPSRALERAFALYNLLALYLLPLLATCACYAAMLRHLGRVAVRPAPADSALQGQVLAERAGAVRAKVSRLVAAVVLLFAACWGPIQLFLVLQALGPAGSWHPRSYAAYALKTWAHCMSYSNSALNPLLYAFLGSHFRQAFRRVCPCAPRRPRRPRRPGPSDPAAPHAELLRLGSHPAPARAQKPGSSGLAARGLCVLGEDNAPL
# Sequence of D(2) dopamine receptor (Homo sapiens) (P14416 whole entry, looked up): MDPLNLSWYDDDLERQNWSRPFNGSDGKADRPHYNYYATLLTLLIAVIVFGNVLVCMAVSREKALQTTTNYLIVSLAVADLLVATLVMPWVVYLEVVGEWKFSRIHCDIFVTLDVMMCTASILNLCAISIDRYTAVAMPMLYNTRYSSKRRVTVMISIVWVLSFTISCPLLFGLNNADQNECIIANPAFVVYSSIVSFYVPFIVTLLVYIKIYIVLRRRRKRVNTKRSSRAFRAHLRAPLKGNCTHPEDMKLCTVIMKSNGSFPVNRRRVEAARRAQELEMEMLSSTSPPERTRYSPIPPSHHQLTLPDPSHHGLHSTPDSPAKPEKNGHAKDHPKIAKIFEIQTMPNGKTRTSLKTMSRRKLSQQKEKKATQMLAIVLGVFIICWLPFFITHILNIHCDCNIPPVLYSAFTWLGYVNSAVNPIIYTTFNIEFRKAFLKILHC
smiles,measurement,setting,value
Nc1ccc2cc3ccc(N)cc3nc2c1,Potency,[1],1.54 µM (active) and 6.68 µM (active)
same,Potency,[2],38.9 µM (active) and 16.9 µM (active)
same,Potency,[3],49 µM (active) and 23.9 µM (active)
same,Potency,[4],38.9 µM (active) and 16.9 µM (active)
same,Potency,[5],inactive
same,Potency,[6],inactive
same,Potency,[7],inactive
same,Potency,[8],inactive
same,Potency,[9],1.82 µM (active)
same,Potency,[10],inactive
same,Potency,[11],19.5 µM (active) and 19 µM (active)
same,Potency,[12],inactive
same,Potency,[13],43.6 µM (active) and 23.9 µM (active)
same,Potency,[14],inactive
same,Potency,[15],inactive
CC1CCC(=O)C1=O (centres undefined),Potency,[1],inactive
same,Potency,[2],inactive
same,Potency,[3],inactive
same,Potency,[4],inactive
same,Potency,[6],inactive
same,Potency,[7],inactive
same,Potency,[8],inactive
same,Potency,[10],inactive
same,Potency,[11],inactive
same,Potency,[12],inactive
same,Potency,[13],inactive
same,Potency,[16],inactive
same,Potency,[17],inactive
same,Potency,[18],inactive
same,Potency,[14],inactive
same,Potency,[15],inactive
BrCCOc1ccccc1,Potency,[1],inactive
same,Potency,[2],inactive
same,Potency,[3],inactive
same,Potency,[4],inactive
same,Potency,[6],inactive
same,Potency,[7],inactive
same,Potency,[8],inactive
same,Potency,[10],inactive
same,Potency,[11],inactive
same,Potency,[12],inactive
same,Potency,[13],inactive
same,Potency,[16],inactive
same,Potency,[17],inactive
same,Potency,[18],inactive
same,Potency,[14],inactive
same,Potency,[15],inactive
O=C(Nc1ccc(S(=O)(=O)N2CCOCC2)cc1)c1cc(Cl)ccc1NS(=O)(=O)c1ccc(Cl)s1,Potency,[1],inactive
same,Potency,[2],inactive
same,Potency,[3],inactive
same,Potency,[4],inactive
same,Potency,[19],inactive
same,Potency,[6],inactive
same,Potency,[7],inactive
same,Potency,[8],inactive
same,Potency,[12],inactive
same,Potency,[13],inactive
same,Potency,[16],inactive
same,Potency,[17],inactive
same,Potency,[14],inactive
same,Potency,[15],inactive
CCOC(=O)COc1ccc2c(C)c(CCN(CC)CC)c(=O)oc2c1Cl,Potency,[1],inactive
same,Potency,[2],inactive
same,Potency,[3],inactive
same,Potency,[4],inactive
same,Potency,[19],inactive
same,Potency,[6],inactive
same,Potency,[7],inactive
same,Potency,[9],inactive
same,Potency,[10],inactive
same,Potency,[11],inactive
same,Potency,[12],2.59 µM (active)
same,Potency,[13],inactive
same,Potency,[18],inactive
same,Potency,[14],inactive
same,Potency,[15],inactive
NC(N)=NCCC[C@H](N)C(=O)O,"activity, positive = activation",[1],-5.37% [at 8.39 µM]
same,activity change,[2],"0.97% [at 5.22 µM, active compounds read high]"
same,activation,[3],-0.0198% [at 6.97 µM]
same,activation,[4],2.23% [at 5.23 µM]
same,"activity change, negative = cytotoxicity",[6],-0.294% [at 5.99 µM]
same,"activity change, negative = cytotoxicity",[7],1.88% [at 5.99 µM]
same,"activity change, negative = cytotoxicity",[8],-8.01% [at 5.99 µM]
same,"activity, negative = inhibition",[10],19.6% [at 5.62 µM]
same,activation,[11],2.81% [at 7.02 µM]
same,"activity, negative = inhibition",[12],-1.41% [at 5.58 µM]
same,activation,[13],-0.347% [at 6.97 µM]
same,activation,[16],4.27% [at 8.39 µM]
same,"activity change, negative = inhibition",[17],-3.28% [at 8.39 µM]
same,"activity change, negative = inhibition",[18],0.0181% [at 8.39 µM]
same,activation,[14],-13.5% [at 8.39 µM]
COc1ccccc1OCC1CNC(=O)O1 (centres undefined),Potency,[1],inactive
same,Potency,[2],inactive
same,Potency,[3],inactive
same,Potency,[4],inactive
same,Potency,[6],inactive
same,Potency,[7],inactive
same,Potency,[8],inactive
same,Potency,[10],inactive
same,Potency,[11],inactive
same,Potency,[12],inactive
same,Potency,[13],inactive
same,Potency,[16],inactive
same,Potency,[17],inactive
same,Potency,[18],inactive
same,Potency,[14],inactive
same,Potency,[15],inactive
CC(C)COC(=O)C(C)C,Potency,[1],inactive
same,Potency,[2],inactive
same,Potency,[3],inactive
same,Potency,[4],inactive
same,Potency,[6],inactive
same,Potency,[7],inactive
same,Potency,[8],inactive
same,Potency,[10],inactive
same,Potency,[11],inactive
same,Potency,[12],inactive
same,Potency,[13],inactive
same,Potency,[16],inactive
same,Potency,[17],inactive
same,Potency,[18],inactive
same,Potency,[20],inactive
same,Potency,[14],inactive
same,Potency,[15],inactive

# — PubChem BioAssay (Tox21)
